Shown are actives, neighbours in structure and some others; about 18% of the full set was active somewhere.
TDP1 cell noCPT: qHTS for Inhibitors of human tyrosyl-DNA phosphodiesterase 1 (TDP1): qHTS in cells in absence of CPT. DT40 Tdp1-/- hTDP1 cells, no CPT, ATP luminescence, 48 h. Potency, µM (top dose mostly 46.2 µM), most hits filed as inhibitors. 420,000 tested, 15% active. AID 686978, 2013; also: nearly all actives have a fitted effect of over 55% in size
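DT40 Tdp1-/-;hTDP1 cells, no CPT (DMSO vehicle only), 400 cells/well; compounds pin-transferred; ≥48 hr, 37 °C; CellTiter-Glo 30 min RT dark, luminescence read.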
PLK1 PBD inh: inhibitors of human PLK1 polo-box domain binding. P53350. Potency, µM, hits mostly inhibitors. 360,000 tested, 2.8% active. Plk1 PBD binding of FITC phosphopeptide, fluorescence polarization; also: series mostly up to about 57 µM; nearly all actives have a fitted effect of over 65% in size
GCN5L2 inh: inhibitors of human GCN5L2 histone acetyltransferase; Potency, µM (series often up to 58.9 µM), usual class: inhibitors; GCN5L2 HAT assay, ThioGlo1 CoA-SH fluorescence; AID 504327; 390,000 tested, 0.21% active
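Preincubate 20nM GCN5L2 with compound 15 min, RT → add 50uM ThioGlo1 + 75uM H3(1-25) + 70uM acetyl-CoA → read fluorescence 0 and 20 min. Primary qHTS; fluorescent artifacts likely.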
TDP1 cell CPT: DT40-hTDP1 cell growth loss with CPT. chicken DT40 Tdp1-/-;hTDP1 cells + 20 nM CPT, ATP luminescence, 48 h. Potency, µM (highest dose often 46.2 µM), actives largely listed as inhibitors. 420,000 tested, 12% active. AID 686979; also: nearly all actives have a fitted effect of over 55% in size
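Cell growth measured by CellTiter-Glo luminescence after a minimum 48 h, 37 C compound exposure with 20 nM CPT in Tdp1-knockout DT40 cells stably expressing hTDP1, seeded 400/well; qHTS titration format.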
VDR inh: blocks the human vitamin D receptor. Potency, µM, usual class: inhibitors. 400,000 tested, 0.93% active. VDR-SRC2-3 peptide fluorescence polarization, 2 h. P11473
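Two reagent solutions held at 4 deg C in the dark were dispensed, compounds pinned at 23 nl, and the mixture incubated 2 h at room temperature. Read-out: fluorescence polarization of VDR–SRC2-3 peptide binding.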
TDP1 block: blocks human tyrosyl-DNA phosphodiesterase 1; recombinant TDP1, AlphaScreen DNA substrate cleavage; Q9NUW8; 350,000 tested, 0.28% active; Potency, µM (highest dose often 130 µM), usual class: inhibitors; AID 485290; also: nearly all actives have a fitted effect of over 40% in size
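Recombinant E. coli-expressed Tdp1 (1 nM) preincubated with compound 15 min at RT, then 5'-biotin/3'-phosphotyrosine-FITC DNA substrate (15 nM) added for 5 min. AlphaScreen beads (10 ug/ml) added, 10 min RT; tyrosine-FITC cleavage read as signal loss.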
A number is an active result; [ ] = remark or other dose. Calls follow the shape of the dose curve; as a rule, active = well fitted curve in the direction sought with a large enough effect; inconclusive = small, poorly fitted or top-dose-only effect, or another doubt; inactive = no such curve, though single readings can be large; an effect the other way counts as inactive or inconclusive.

`C#CCNC(=O)C[C@@H]1C[C@@]2(C(=O)OC)CC(C)(C)CC=C2N(CCCCCCCC)C1=O` gave TDP1 cell noCPT 16.4µM, PLK1 PBD inh inactive and TDP1 cell CPT inconclusive.
`COc1ccc(C(O)P(=O)(OC(C)C)OC(C)C)c(OC)c1` (centres undefined) gave TDP1 cell noCPT inactive, PLK1 PBD inh inactive, GCN5L2 inh inactive, TDP1 cell CPT inactive, VDR inh inactive and TDP1 block inactive.
COc1ccc(S(=O)(=O)NC2CCN(C#N)CC2)cc1 was read as TDP1 block inactive.
For CCCCOCCCNC(=O)C[C@@H]1C[C@@]2(C(=O)OC)CC(C)(C)CC=C2N(CCc2ccc(OC)c(OC)c2)C1=O the results were TDP1 cell noCPT 15µM, PLK1 PBD inh inactive and TDP1 cell CPT inconclusive.
CC(C)NC(=O)c1cc2cc([N+](=O)[O-])ccc2s1 was read as TDP1 cell noCPT 15µM, PLK1 PBD inh inactive, GCN5L2 inh inactive, TDP1 cell CPT inconclusive, VDR inh inactive and TDP1 block inactive.
For Cc1ccc(C2CC(=O)N(Cc3ccccc3F)c3c2c(C)nn3-c2nc(C)cc(C)n2)cc1 (centres undefined) the results were TDP1 cell noCPT inconclusive, GCN5L2 inh inactive, TDP1 cell CPT inconclusive, VDR inh inactive and TDP1 block inactive.
Screening CCCNC(=O)c1cc(C2CCCCN2S(=O)(=O)c2ccc(OC)cc2)on1 (centres undefined) returned TDP1 cell noCPT inconclusive, PLK1 PBD inh inactive and TDP1 cell CPT inactive.
`CCC(C)(C)n1nnnc1CN1CCC(NC(=O)c2ccc(Br)cc2)CC1` gave TDP1 cell noCPT 20.6µM, PLK1 PBD inh inactive, GCN5L2 inh inactive, TDP1 cell CPT inconclusive, VDR inh inactive and TDP1 block inactive.
COc1ccc(CNC(=O)c2cccc3c(-c4ccc(F)c(F)c4)coc23)cc1OC was read as TDP1 cell noCPT 12µM, PLK1 PBD inh inactive and TDP1 cell CPT 21µM.
`CC1CCN(CC(=O)Nc2ccccc2C(=O)c2ccccc2)CC1` gave TDP1 cell noCPT 14.6µM, PLK1 PBD inh inactive, GCN5L2 inh inactive, TDP1 cell CPT 20.6µM, VDR inh inactive and TDP1 block inactive.
For Cc1ccc(Cl)cc1N1CCN(c2nc3ccccc3c3nc(-c4cccnc4)nn23)CC1 the results were TDP1 cell noCPT inactive, GCN5L2 inh inactive, TDP1 cell CPT inactive, VDR inh inactive and TDP1 block inactive.
O=C(N/N=C/c1ccc(Br)cc1)c1ccc(NC(=O)c2ccccc2)cc1 was read as TDP1 cell noCPT inactive, PLK1 PBD inh inactive, TDP1 cell CPT inactive and VDR inh inactive.
Screening O=C(Nc1ccc(F)cc1)c1cc(S(=O)(=O)Nc2ccc(F)cc2)cs1 returned TDP1 cell noCPT 29µM, PLK1 PBD inh inactive, GCN5L2 inh inactive, TDP1 cell CPT inconclusive, VDR inh inactive and TDP1 block inactive.
Screening CC(C)S(=O)(=O)N1CCCC(c2cc(C(=O)NCc3ccccc3)no2)C1 (centres undefined) returned TDP1 cell noCPT inactive, PLK1 PBD inh inactive and TDP1 cell CPT inactive.
Cc1cc(C)c(NC(=O)Cn2c(=O)n(CC3CCCO3)c(=O)c3ccccc32)c(C)c1 (centres undefined) was read as TDP1 cell noCPT inactive, GCN5L2 inh inactive, TDP1 cell CPT inactive, VDR inh inactive and TDP1 block inactive.
`O=C(NCC1CCCN(C(=O)c2cscn2)C1)c1ccc(-c2ccccc2)cc1` (centres undefined) gave TDP1 cell noCPT 21µM, PLK1 PBD inh inactive, GCN5L2 inh inactive, TDP1 cell CPT inactive, VDR inh inactive and TDP1 block inactive.
For CCC(CC(C)(C)O)C(=O)NNC(=S)Nc1ccccc1 (centres undefined) the results were TDP1 cell noCPT inactive, PLK1 PBD inh inactive, GCN5L2 inh inactive, TDP1 cell CPT inactive, VDR inh inactive and TDP1 block inactive.
`CSc1ccc(Cn2nnc(C(=O)Nc3ccc(C)cc3Cl)c2N)cc1` gave TDP1 cell noCPT inconclusive, GCN5L2 inh inactive, TDP1 cell CPT inactive, VDR inh inactive and TDP1 block inactive.
